Data on 50 molecules can be found in PubChem BioAssay AID652154 (Broad Institute, 2013).

A word on the inhibition: it is the change of the read-out against control, counted positive when it falls.

“And” between values parts separate entries of the source, which are not always exact repeats. Identical values can stand only once. Hit rate of the full screen: of about 360,000 compounds, about 4,200 (1.2%) were called active. The sample holds actives, similar compounds and a random draw of the others, so the mix is not that of the screen. Values without a mark were called inactive.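 The calls were made as follows: active = mean replicate inhibition at least 60% with every replicate also reaching 60%; inconclusive = only one of the two criteria is met; inactive = mean below 60% and not all replicates reaching 60%.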

The assay can be described thus: PAX8 transcriptional activity inhibition in RMG-I – RMG-I cells, luciferase, single concentration, primary screen (AID 652154).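 Also: luciferase light reporting Pax8 driven TPO promoter activity; plate controls were median of neutral control wells for no effect and mitoxantrone controls for full effect.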 The following applies: RMG-I TPO-luciferase reporter, SteadyGlo, 24 h; at 12.6 µM; active compounds read high. In general terms: In a reporter assay the amount or activity of a reporter protein is the signal.
Consider `COc1ccc(-n2nnnc2C(c2cccc3ccccc23)N2CCC(n3c(=O)[nH]c4ccccc43)CC2)cc1` (stereo not given), for which the inhibition is 63.7% (active).

For `C/C=C/c1ccc([C@H]2[C@H](CO)N3CCCCN(C(=O)Cc4ccncc4)C[C@@H]23)cc1`, the inhibition was 11.3%. For `O=C(Cc1ccccc1)N1CCCCN2[C@H](C1)[C@H](c1ccc(C#CC3(O)CCCC3)cc1)[C@@H]2CO` the value was 12.4%; for `CCOC(=O)[C@]12Cc3cc(OC)ccc3[C@H]1N(C(C)C)C(=O)c1ccccc12`, -13.7%; for `COC(=O)C[C@@H]1CC[C@@H]2NC[C@@H](O)COC[C@H]2O1`, 2.66%.

As for `COc1cccc(-c2ccc([C@H]3[C@H]4CN(C(=O)Cc5ccncc5)CCCCN4[C@H]3CO)cc2)c1`, the inhibition was 47.9%. Turning to `CCCCCCCCCCCCn1ccc(=N)cc1`, the inhibition is 101% (active). As to `COC(=O)C1=C(c2ccc(OCc3ccccc3)cc2)C[C@@H]2CC[C@H]1N2C(=O)NCc1cccc(F)c1`, the inhibition was 5.35%.

On to `COc1cccc(-c2ccc3n(c2=O)C[C@H]2[C@H](CO)[C@@H](C(=O)O)[C@@H]3N2C(=O)c2cnccn2)c1`, for which the inhibition is -1.69%. For `COC(=O)C1=C(c2ccc(F)cc2OCc2ccccc2)C[C@@H]2CC[C@H]1N2C(=O)NCc1ccc(C(C)(C)C)cc1` the value was 79% (active). For `CCOC(=O)[C@]12Cc3ccccc3[C@H]1N(C1CCCCC1)C(=O)c1cc(OC)ccc12` the value was 49.5%; for `CS(=O)(=O)N1CCC2CCNC2C1` (stereo not given), -27.9%; for `O=C(Cc1ccncc1)N1CCCCN2[C@@H](CO)[C@H](c3ccc(-c4ccncc4)cc3)[C@@H]2C1`, 6.85%. For `C/C=C/c1ccc(C2[C@@H]3CN(Cc4cncnc4)C[C@H]2N3)cc1` (stereo not given in full) the value was -5.53%; for `CN(C)CC1Oc2ccccc2OC1(O)c1ccccc1` (stereo not given), 78.4% (active); for `COc1cccc(-c2ccc3n(c2=O)C[C@@H]2[C@@H](CO)[C@H](C(=O)O)[C@H]3N2C(=O)c2cnccn2)c1`, 1.83%. Take `COC(=O)C1=C(c2ccc(F)cc2OCc2ccccc2)C[C@@H]2CC[C@H]1N2C(=O)NCc1ccc2[nH]ccc2c1`: the inhibition was 89% (active).

With `O=C(Cc1ccccn1)N1CCCCN2[C@@H](CO)[C@@H](c3ccc(C#Cc4ccccc4)cc3)[C@@H]2C1`, the inhibition was 9.59%. For `O=C(Cc1ccncc1)N1CCCCN2[C@H](CO)[C@@H](c3ccc(C#CC4(O)CCCC4)cc3)[C@H]2C1` the value was -4.86%. For `O=c1[nH]c2ccccc2n1C1CCN(C(c2ccccc2)c2nnnn2Cc2ccccc2)CC1` (stereo not given) the value was 82.1% (active); for `CC1=CC(=Cc2sc3ccccc3[n+]2C)C=C(C)O1`, 74.9% (active); for `O=C(O)[C@H]1[C@H](CO)[C@H]2Cn3c(ccc(-c4ccccc4)c3=O)[C@@H]1N2S(=O)(=O)c1ccccc1F`, -5.43%. `COc1cc(OC)cc(C(=O)NCCN2CCC3(CC2)C(=O)NCN3c2ccccc2)c1`: the inhibition is -21.4%. For `COC(=O)[C@H]1[C@H](CO)[C@H]2Cn3c(ccc(-c4cccc(F)c4)c3=O)[C@@H]1N2Cc1ccccc1` the value was 7.46%; for `Brc1ccc2c(c1)CNCc1cnnn1-2`, -19.7%; for `Cc1cc(N2CCNC[C@@H]2C)ccc1N1CC[C@H](O)C1`, 1.43%. For `O=C1NCN(c2ccccc2)C12CCN(C(c1cccs1)c1nnnn1C1CCCCC1)CC2` (stereo not given) the value was -2.94%; for `COC(=O)[C@@H]1[C@@H](CO)[C@@H]2Cn3c(ccc(-c4ccc(F)cc4)c3=O)[C@H]1N2C(C)=O`, -4.95%; for `CCOc1ccc(-c2cc(C)[n+](CCN(CC)CC)c(-c3ccc(OCC)cc3)c2)cc1`, 87.4% (active).

Take `OC[C@@H]1[C@H]2c3ccccc3NC[C@H]2N1Cc1cccnc1`: the inhibition is 2.56%. In the case of `COC(=O)[C@@H]1[C@@H](CO)[C@@H]2Cn3c(ccc(-c4cccc(C(=O)N(C)C)c4)c3=O)[C@H]1N2C(=O)NC(C)C`, the inhibition was -0.877%. For `COC(=O)C1=C(c2ccccc2OCc2ccccc2)C[C@@H]2CC[C@H]1N2C(=O)NCc1ccc(OC)cc1` the value was 15%; for `COc1ccc(C#Cc2ccc([C@H]3[C@H](CO)N4CCCCN(C(=O)Cc5ccccc5)C[C@@H]34)cc2)cc1`, -13.5%; for `CCC(C)(O)C(=O)OC1C(=O)OC2CC3C(C)=CC(=O)C(O)C3(C)C3C4(O)OCC23C1C(C)C4O` (stereo not given), 96.4% (active). For `O=c1[nH]c2ccccc2n1C1CCN(C(c2ccnc3ccccc23)c2nnnn2Cc2ccccc2)CC1` (stereo not given) the value was -10.5%; for `O=C(Cc1cccnc1)N1CCCCN2[C@@H](CO)[C@H](c3ccc(C#CC4CCCC4)cc3)[C@@H]2C1`, -34.4%. Take `O=C(O)[C@@H]1[C@@H](CO)[C@@H]2Cn3c(ccc(-c4ccccc4F)c3=O)[C@H]1N2C(=O)c1cccnc1`: the inhibition was -13.1%. For `N#Cc1cccc(-c2ccc([C@H]3[C@@H](CO)N4CCCCN(C(=O)Cc5cccnc5)C[C@@H]34)cc2)c1` the value was -12%. For `O=C(Cc1ccccn1)N1CCCCN2[C@H](C1)[C@H](c1ccc(-c3ccccc3F)cc1)[C@@H]2CO` the value was 19.2%; for `CCOC(=O)[C@@H]1[C@@H]2NC(=O)N[C@@]1(C)Oc1ccccc12`, 8.82% and -6.19%. For `CC(=CCOc1ccc2ccc(=O)oc2c1)C1=CC(=O)C(C)(C)O1`, the inhibition is 108% (active). For `CSCCC(c1nnnn1C(C)(C)C)N1CCC(n2c(=O)[nH]c3ccccc32)CC1` (stereo not given) the value was 32.9%; for `O=C(Cc1ccccc1)N1CCCCN2[C@H](CO)[C@H](c3ccc(C#Cc4ccccc4)cc3)[C@H]2C1`, 0.0955%; for `O=S(=O)(c1ccccc1)N1CCC2CCNC2C1` (stereo not given), -15.4%.

Take `COC(=O)C1=C(c2ccc(F)cc2OCc2ccccc2)C[C@@H]2CC[C@H]1N2C(=O)NCc1ccc(Cl)cc1`: the inhibition was 24.6%. In the case of `O=C(Cc1ccncc1)N1CCCCN2[C@@H](CO)[C@H](c3ccc(C#CC4(O)CCCC4)cc3)[C@@H]2C1`, the inhibition was -6.83%.

In the case of `COC(=O)C[C@H]1CC[C@H]2NC[C@@H](O)COC[C@@H]2O1`, the inhibition is 2.02% and -13.9%. For `C/C=C/c1ccc(C2[C@@H]3CN(S(C)(=O)=O)C[C@H]2N3)cc1` (stereo not given in full) the value was 9.75%. For `COc1cccc(C(c2nnnn2-c2ccc3c(c2)OCCO3)N2CCC3(CC2)C(=O)NCN3c2ccccc2)c1OC` (stereo not given) the value was -8.19%; for `COC(=O)C1=C(c2ccc(F)cc2OCc2ccccc2)C[C@@H]2CC[C@H]1N2C(=O)NCc1ccc(OC)c(OC)c1`, 21.7%.
